Among the data in PubChem BioAssay are z-score values, retold here.

The structures appear in SMILES notation. Values without a mark were called inactive. How the calls were made is not given here.

The test in a line: P. aeruginosa biofilm formation inhibitors, primary screen, strain PAO1, LB-PBS medium, absorbance 600 nm (AID 1176). Further: test concentration not given here. The following applies: P. aeruginosa PAO1 growth/biofilm, A600, 12 h; higher = more signal.
As for `CC=CC1=C(CO)[C@H](O)[C@H]2O[C@H]2[C@H]1O`, the z-score is -0.47. Then `COCCNC(=O)OCC1CCCC2(CC(OC(=O)NCCc3ccc(F)cc3)CC(CCC(=O)N[C@@H](C)C(=O)OC)O2)O1` (stereo partly specified), with 0.262. For `CC(C)[C@H](NC(=O)OC(C)(C)C)[C@@H](O)CC(=O)OC(C)(C)C`, the z-score is -0.506. With `CCc1cc2c(nc1CC)CCN(CCC(C)=NOC[C@@H](O)COCc1ccco1)C2`, the z-score was -0.0174. Regarding `CCOC(=O)[C@H](Cc1ccccc1)NC(=O)CCC1CC(OC(=O)NCc2ccc3c(c2)OCO3)CC2(CCCC(COC(=O)NCc3ccccc3)O2)O1` (stereo partly specified), the z-score was 0.0858.

For `C=CCOC(=O)[C@H]1[C@@H]2C(=O)O[C@@H](c3ccccc3)[C@@H](c3ccccc3)N2[C@@H](c2ccc(OCCOC(=O)[C@H]3C[C@H]4C(=O)N[C@@H](Cc5ccccc5)C(=O)N4[C@H]3c3ccc(O)cc3)cc2)[C@]12C(=O)Nc1ccccc12`, the z-score was 2.64. `C=CC[C@@H]1C=C[C@H](ON=C2c3cc(OC)ccc3O[C@H](c3cccc(OC)c3)[C@H]2O)[C@@H](CO)O1`: the z-score was 0.113. In the case of `CC(C)(C)N1C(=O)[C@H]2[C@H]3[C@H](O)[C@H](O)CC(=NO[C@@H]4O[C@H](CO)[C@@H](O)[C@H](O)[C@H]4O)[C@@H]3CC[C@H]2C1=O`, the z-score is 0.0821. For the compound `CC(C)=NOCc1cccc(-c2cc(-c3ccccc3)no2)c1`, the z-score is 0.475. As to `C[C@H]1CC[C@@H](C(=O)O)N[C@@H]1c1ccc(C#CCN(C)C)cc1`, the z-score is -0.458. As to `CO[C@H]1COC(=O)[C@H](C)NC(=O)[C@@H](C)COC(=O)CC=C[C@@H]1C`, the z-score is -0.443.

On to `COC(=O)CC=C[C@H](C)[C@H](CO)NS(=O)(=O)c1ccc(C)cc1`, for which the z-score is 1.09. As for `Cc1cc2c(nc1C)CCCN2CC(C)ON=C1[C@H]2CCn3c(=O)n(-c4ccccc4)c(=O)n3[C@H]2[C@H](O)[C@@H]2O[C@H]12` (stereo partly specified), the z-score is 0.381. As to `CC(C)OC(=O)C=C1C[C@@H](c2ccc(C#N)cc2)O[C@@H](c2ccc(C#N)cc2)O1`, the z-score is -0.281. Take `CO[C@H]1COC(=O)[C@H](C)COC(=O)CC=C[C@@H](C)[C@H](OC)COC(=O)CC=C[C@@H]1C`: the z-score is -0.167.

For the compound `CC(CCN1CCc2nc(-c3ccccc3)c(-c3ccccc3)cc2C1)=NO[C@@H](C)c1cn([C@H](CO)Cc2ccccc2)nn1`, the z-score was -0.23. Turning to `COc1ccc([Si](C)(C)[C@@H]2[C@@H](CC(=O)N3CCC[C@H]3CO)O[C@]3(C(=O)N(Cc4cccc(N5CCC5=O)c4)c4ccccc43)[C@H]2C)cc1`, the z-score is 1.19.

Consider `COc1ccccc1CN1C(=O)c2ccccc2[C@@H](C(=O)NCC(F)(F)F)[C@@H]1c1ccc(CO)cc1`, for which the z-score was 0.512. For the compound `[N-]=[N+]=NCc1ccccc1[C@@H]1OC(c2ccc(OCCCO)cc2)=N[C@]1(Cc1ccccc1)C(=O)N1CCOCC1`, the z-score was -0.208. On to `CC(C)(C)OC(=O)CC[C@]1(C(=O)NCc2ccccc2)N=C(c2ccc(OCCCO)cc2)O[C@H]1c1ccccc1`, for which the z-score is 0.469. Consider `CC1CC/C=C\[C@H]2OC34C=CCN(Cn5nnc6ccccc65)C(=O)[C@H]3N(CCO)C(=O)[C@@H]4C2C(=O)O1` (stereo partly specified), for which the z-score is 0.773.

As for `CCOC(=O)CCN1C(=O)[C@H]2[C@H]3[C@H](O)C=CC(=O)[C@@H]3CC[C@H]2C1=O`, the z-score was 0.0942. With `O=C1C[C@@H](O)[C@@H](O)[C@@H]2[C@@H]3C(=O)N(Cc4ccc5c(c4)OCO5)C(=O)[C@@H]3CC[C@@H]12`, the z-score was -0.131. Next, `CCN1C(=O)[C@H]2[C@H]3[C@H](O)[C@H](O)CC(=NO[C@@H]4O[C@H](CO)[C@@H](O)[C@H](O)[C@H]4O)[C@@H]3CC[C@H]2C1=O`: -0.343; `C#CCCCON=C1C[C@@H](O)[C@@H](O)[C@@H]2[C@@H]3C(=O)N(Cc4ccccc4)C(=O)[C@@H]3CC[C@H]12`: 0.495. Then `C[C@@H](c1ccccc1)N1C(=O)[C@H]2[C@H]3[C@H](O)[C@H](O)CC(=NNC(=O)OCc4ccccc4)[C@H]3CC[C@H]2C1=O`, with 0.413. `COC(=O)[C@H](C)NC(=O)CCC1CC(OC(=O)NCc2cccc3ccccc23)CC2(CCCC(COC(=O)NCCc3ccc(Cl)cc3)O2)O1` (stereo partly specified): the z-score is -0.61.

With `CCc1cc2c(nc1CC)CCN(CCC(C)=NOC(C)CN1CCCc3nc(C)c(C)cc31)C2` (stereo unspecified), the z-score was 0.429. With `COC(=O)[C@@]1(Cc2ccc(OC)cc2)[C@H]2c3cc(C(=O)N4CCCC4)n(Cc4cc(F)c(F)c(F)c4)c3C[C@H]2CN1C(=O)c1ccccc1`, the z-score is 1.03. In the case of `CN1C(=O)C2C=CC(C(O)c3ccc(Br)cc3)N(N(c3ccccc3)c3ccccc3)C2C1=O` (stereo unspecified), the z-score was 1.01. Take `CCOC(=O)NN=C1C[C@@H](O)[C@@H](O)[C@@H]2[C@@H]3C(=O)N(CC)C(=O)[C@@H]3CC[C@@H]12`: the z-score was -0.331. With `O=C(CS)NCCCCCNC(=O)[C@@H]1C[C@@H]2C(=O)N[C@@H](Cc3ccccc3)C(=O)N2[C@@H]1c1ccc(O)cc1`, the z-score is -0.0338. Consider `C=CC[C@]1(C(=O)NCc2ccccc2)N=C(c2ccc(OCCCO)cc2)O[C@H]1c1ccccc1`, for which the z-score was -0.193.

As to `O=C1[C@H]2[C@H]3[C@H](O)[C@H](O)CC(=NOCc4ccccc4)[C@H]3CC[C@H]2C(=O)N1c1cccc(Oc2ccccc2)c1`, the z-score is -0.131. Consider `COC(=O)CC=C[C@@H](C)[C@H](OC)c1ccccc1Br`, for which the z-score is -0.655. Consider `CCN1C(=O)[C@H]2[C@H]3[C@H](O)C=CC(=O)[C@@H]3CC[C@H]2C1=O`, for which the z-score was -0.519.
